D2 ag-1: HTS Assay for Allosteric Agonists of the Human D2 Dopamine Receptor: Primary Screen for Agonists; HEK293 T-REx D2 cells, calcium flux agonist mode; D(2) dopamine receptor (Homo sapiens), P14416; activation, % at 2 µM; actives 0.53% (n = 340,000); AID 485358, 2010;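 active = activation over 3 SD above normal in the single-dose calcium agonist read, cut at about 30% in these data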; also: 0% is about no effect
Target sequence (P14416 whole entry, looked up): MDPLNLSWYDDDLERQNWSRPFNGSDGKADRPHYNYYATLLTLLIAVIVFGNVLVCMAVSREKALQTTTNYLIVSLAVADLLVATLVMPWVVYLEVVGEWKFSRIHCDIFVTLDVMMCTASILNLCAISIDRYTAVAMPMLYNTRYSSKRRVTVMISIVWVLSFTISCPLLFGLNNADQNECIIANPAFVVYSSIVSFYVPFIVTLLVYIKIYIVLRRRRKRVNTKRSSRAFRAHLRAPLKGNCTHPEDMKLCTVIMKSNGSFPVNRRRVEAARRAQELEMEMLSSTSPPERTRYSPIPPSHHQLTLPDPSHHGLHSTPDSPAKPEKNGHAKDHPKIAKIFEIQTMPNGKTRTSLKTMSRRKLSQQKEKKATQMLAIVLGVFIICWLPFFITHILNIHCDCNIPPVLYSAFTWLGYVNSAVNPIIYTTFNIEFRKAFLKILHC
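Agonism is scored from calcium flux in a force-coupled, inducible HEK293 cell line expressing D2, read kinetically for 180 s after compound addition against dopamine controls.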
D2 ag-2: Beta-Arrestin HTS for Positive Allosteric Modulators of the Human D2 Dopamine Receptor: Agonists | activation, % (no concentration beside the values) | DiscoveRx PathHunter D2 beta-arrestin, luminescence, 90 min; 100% = 57 uM dopamine signal | actives 0.084% (n = 360,000) | D(2) dopamine receptor (Homo sapiens), P14416; in the data active = activation above about 40%; inconclusive = between about 15% and that limit
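Agonist mode: compounds alone added to overnight-plated D2 PathHunter cells for 90 min at 37 C, with 57 uM final dopamine (EC100) defining full response. Beta-arrestin recruitment detected by chemiluminescent reagent, read after 1 h at ambient temperature.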
D2 PAM-1: Beta-Arrestin HTS for Positive Allosteric Modulators of the Human D2 Dopamine Receptor: Potentiators. D(2) dopamine receptor (Homo sapiens), P14416. DiscoveRx D2 beta-arrestin cells, luminescence, 90 min; 100% = 57 uM dopamine signal. potentiation, % (no concentration beside the values). actives 0.23% (n = 360,000); in the data active = potentiation above about 50%; inconclusive = mostly about 30% to 49%
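PathHunter D2 cells, attached overnight at 37 deg C, received compound in DMSO plus dopamine at EC20 (50 nM final) for 90 min at 37 deg C. Beta-arrestin recruitment was read as luminescence after 1 h with detection reagent at ambient temperature.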
D2 PAM-2: HTS Assay for Positive Allosteric Modulators of the Human D2 Dopamine Receptor: Primary Screen for Potentiators; potentiation, % at 10 µM; AID 485347, 2010; actives 0.34% (n = 340,000); HEK293 T-REx D2, calcium flux, EC20 dopamine potentiation;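 active = potentiation over 3 SD above the plate norm, cut at about 30% in these data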; also: 0% is about no effect
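Tetracycline-induced HEK293 T-REx cells force-coupled to calcium signalling expressed D2; compounds were pin-added after a 10 s baseline, read kinetically 180 s, then an EC20 dopamine challenge followed with a further 180 s calcium read.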
D2 antagonist: HTS Assay for Allosteric Antagonists of the Human D2 Dopamine Receptor: Primary Screen for Antagonists; D(2) dopamine receptor (Homo sapiens), P14416; HEK293 TREx D2 cells, calcium flux, dopamine EC80; inhibition, % at 10 µM; actives 2% (n = 340,000); AID 485344, 2010; in the data active = inhibition above about 30%; inactive = below that, where a call was filed; also: 0% is about no effect
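Compounds are added to dye-loaded, induced HEK293 T-REx cells coupled to calcium release via D2; after a 3 min kinetic read an EC80 dopamine stimulus is given and fluorescence is recorded for 3 more min.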
* marks the source's active call; other numbers are inactive results; ? = inconclusive; . = not tested or not shown. Most compounds without a hit are left out; they make up all but 2.4% or so of the library.

SMILES | D2 ag-1 | D2 ag-2 | D2 PAM-1 | D2 PAM-2 | D2 antagonist
CN(C)S(=O)(=O)c1ccc(-c2csc(N/N=C/c3ccc(O)cc3)n2)cc1 | 0 | ? | 57* | 1 | -8
CCOC(=O)c1c(NC(=O)C(C)Sc2cn(CCNC(=O)c3ccc(OC)c(OC)c3)c3ccccc23)sc2c1CCC2 (configuration not stated) | -2 | . | . | 11 | .
CCOc1ccc(N=C2NC(=O)S/C2=C\c2ccc(Cl)cc2)cc1 | 0 | -4 | -34 | -11 | -5
COCCn1c(N)c(C#N)c2nc3ccccc3nc21 | 1 | 1 | -4 | -5 | 36*
Cc1cccc(N(C)c2nc3ccccc3c3nnc(C)n23)c1 | 0 | . | . | 6 | .
CCCCC1CCC(C(=O)Nc2ccccc2N2CCOCC2)CC1 (configuration not stated) | 1 | -1 | 17 | 11 | 33*
Cc1nnc(N/N=C/c2cccc(OCc3ccc(Cl)c(Cl)c3)c2)n1N | -1 | 15 | 74* | -9 | -29
CC(=O)c1ccccc1OCCCOc1cccc2cccnc12 | . | 4 | 77* | . | .
CCCCCCn1c(COc2ccccc2F)nnc1SCC(=O)c1c(N)n(C)c(=O)n(C)c1=O | -1 | . | . | 32* | -7
O=C(N/N=C/c1ccccc1OC(F)F)C1=COCCO1 | 1 | 1 | 1 | -3 | 33*
Cc1cccc(C(=O)NC2CCN(CC(=O)NCc3ccccc3F)CC2)c1 | 1 | 5 | -4 | 2 | 42*
O=C(OCC12CC3CC(CC(C3)C1)C2)c1ccc(NCc2cc(O)ccc2O)cc1 | . | ? | 55* | . | .
O=C(CSc1ncc(-c2ccccc2)n1C1CCCC1)N1CCc2ccccc21 | 0 | -2 | -22 | -31 | 31*
Cc1ccc(OCc2nc(-c3ccc(C(=O)N4CCN(c5ccc(Cl)cc5)CC4)cc3)oc2C)cc1 | . | . | . | -19 | .
CCCC(=O)Nc1ccc(C(=O)COC(=O)c2cc(C)oc2C)cc1 | 1 | -1 | 3 | -2 | 35*
Cc1cccc(S(=O)(=O)c2c(N)n(Cc3ccco3)c3nc4ccccc4nc23)c1 | 3 | -3 | -9 | 45* | 4
CC(=O)c1ccc(OCCCOc2cccc3cccnc23)cc1 | -1 | -5 | -2 | 0 | 13
COc1ccc(/C=C/C(=O)Nc2ccc3nc(N4CCC(C)CC4)cc(C)c3c2)cc1OC | 0 | . | . | 16 | .
C/C(=N\NC(=O)CC#N)c1ccc(Oc2ccccc2)cc1 | 1 | -3 | -3 | 39* | 5
Cc1cc(C)c2oc(-c3cccc(NC(=O)c4ccc(-c5cccc([N+](=O)[O-])c5)o4)c3)nc2c1 | 1 | . | . | -11 | .
C=CCOc1ccc(CN(C)CC(=O)Nc2ccc3c(c2)CCC3)cc1 | 1 | 3 | -6 | -3 | -23
COc1ccc(CC(=O)N/N=C/c2ccc(-c3ccc(F)cc3)o2)cc1OC | 40* | 1 | -8 | -17 | 4
CCN(C(=O)c1cc2c(=O)oc3ccccc3c2s1)c1ccccc1F | 1 | . | . | . | .
O=[N+]([O-])c1ccc(/C=N/NS(=O)(=O)c2ccc(Cl)cc2)o1 | 1 | -6 | 3 | 3 | 45*
CCOc1ccc(-c2cc(C(=O)NCc3ccccc3)c3c(-c4ccc(CC)cc4)[nH]nc3n2)cc1 | 1 | . | . | 3 | .
SMILES | D2 ag-1 | D2 ag-2 | D2 PAM-1 | D2 PAM-2 | D2 antagonist
COc1ccc(-c2c(C)[nH]n3c(=O)c(Cc4ccccc4)c(C)nc23)cc1OC | -1 | 0 | -18 | -29 | 35*
CCCOc1ccc(C(=O)NNC(=S)NC(C)=O)cc1 | . | -6 | -24 | 5 | .
Cn1nnnc1SCC(=O)N1CCCc2ccccc21 | 0 | -3 | -3 | -5 | 41*
CN1CCN(c2oc(/C=C/c3ccc(F)cc3)nc2C#N)CC1 | 0 | . | . | -3 | .
O=C(O)C1CC=CCC1C(=O)NCCCCc1ccccc1 (configuration not stated) | 0 | 1 | -1 | 0 | 34*
CC(C)CC(=O)Nc1cccc(-c2csc(-c3ccccc3)n2)c1 | 1 | -1 | 0 | -29 | -12
COc1cc(C(=O)NC2CCCc3ccccc32)cc(OC)c1C (configuration not stated) | -3 | 1 | -4 | . | 55*
CCOC(=O)C1CCCN(Cc2ccc(OC)c(OCc3ccccc3)c2)C1 (configuration not stated) | -1 | -5 | -3 | -21 | 45*
CCCCNC(=O)C(CC)Sc1nc2ccccc2c(=O)n1Cc1ccco1 (configuration not stated) | 0 | . | . | 8 | .
COc1ccc(Nc2cc(C(=O)NCCCN3CCOCC3)c3ccccc3n2)cc1OC | 0 | -6 | -10 | -5 | 30*
Cc1ccc(-c2nc(CSCC(=O)N3CCN(c4ccccn4)CC3)c(C)o2)cc1 | 37* | 0 | -2 | -14 | -7
CC(=O)c1ccc2noc(-c3ccc(Cl)cc3)c2c1 | -1 | ? | ? | -3 | -16
N/C(=N\OC(=O)c1ccc(Cl)cc1Cl)c1ccc(Cl)cc1 | 0 | ? | 114* | 10 | 12
N/C(=N\OC(=O)c1ccc(Cl)c(Cl)c1)c1ccccn1 | 0 | 11 | 82* | -4 | -1
COC(=O)c1ccc(OCCN2CCCCCC2)cc1 | -1 | 4 | -22 | -31 | 55*
Cc1ccc([N+](=O)[O-])cc1NC(=O)Nc1onc(C)c1C | -2 | -10 | -56 | -20 | 47*
Cc1ccc(NC(=O)c2nnn(CC(=O)Nc3ccc(C)c(Cl)c3)c2N)c(C)c1 | . | . | . | 7 | .
CCOc1ccccc1NC(=O)Nc1cc(C(=O)NCc2ccc(C)cc2)ccc1N1CCCC1 | 7 | . | . | 9 | .
Cc1ccc(C2CC(c3ccc(Br)cc3)=NN2C(=O)CSC2=NN3CCCC(=O)N=C3S2)cc1 (configuration not stated) | 0 | -2 | -8 | 33* | -3
